# In PubChem BioAssay AID1159580 (chemical genetic matrix, 2015):
# About 2,000 (36%) of roughly 5,500 compounds were called active. Not shown: some 18% with an inconclusive outcome. The list shows a part of the results. A number with no mark means an inactive call. Cut-off read from the data, not from the text of the source: active = normalized growth mostly below about 0.91 (no sharp cut-off); inconclusive = no clear call, values can overlap the other calls; inactive = mostly above about 0.92.
# Test: chemical genetic growth profiling, strain panel (AID 1159580);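 note: tested at 20 µM; growth read once vehicle control cultures reached saturation at 30 °C; 1 = growth at the plate median or of vehicle wells; lower values mean less growth of the strain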
# Conditions: growth OD
# [1] = S. cerevisiae deletion strains, locus YAL013W, strain DEP1, hits give low values
# [2] = S. cerevisiae deletion strains, locus YBR229C, strain ROT2, hits give low values
# [3] = S. cerevisiae deletion strains, locus YDL101C, strain DUN1, hits give low values
# [4] = S. cerevisiae deletion strains, locus YDR150W, strain NUM1, hits give low values
# [5] = S. cerevisiae deletion strains, locus YEL061C, strain CIN8, hits give low values
# [6] = S. cerevisiae deletion strains, locus YGR078C, strain PAC10, hits give low values
# [7] = S. cerevisiae deletion strains, locus YHR030C, strain SLT2, hits give low values
# [8] = S. cerevisiae deletion strains, locus YHR087W, strain rtc3, hits give low values
# [9] = S. cerevisiae deletion strains, locus YJR043C, strain POL32, hits give low values
# [10] = S. cerevisiae deletion strains, locus YJR075W, strain HOC1, hits give low values
# [11] = S. cerevisiae deletion strains, locus YLR039C, strain RIC1, hits give low values
# [12] = S. cerevisiae deletion strains, locus YLR058C, strain SHM2 (second series), hits give low values
# [13] = S. cerevisiae deletion strains, locus YLR085C, strain ARP6, hits give low values
# [14] = S. cerevisiae deletion strains, locus YLR262C, strain YPT6, hits give low values
# [15] = S. cerevisiae deletion strains, locus YML094W, strain GIM5, hits give low values
# [16] = S. cerevisiae deletion strains, locus YMR219W, strain ESC1, hits give low values
# [17] = S. cerevisiae deletion strains, locus YMR263W, strain SAP30, hits give low values
# [18] = S. cerevisiae deletion strains, locus YNL153C, strain GIM3, hits give low values
# [19] = S. cerevisiae deletion strains, locus YNL298W, strain CLA4 (second series), hits give low values
# [20] = S. cerevisiae deletion strains, locus YNL322C, strain KRE1, hits give low values
# [21] = S. cerevisiae deletion strains, locus YNR030W, strain Alg12, hits give low values
# [22] = S. cerevisiae deletion strains, locus YPL055C, strain LGE1, hits give low values
# [23] = S. cerevisiae deletion strains, locus YPL241C, strain CIN2, hits give low values
# [24] = S. cerevisiae deletion strains, locus YPR135W, strain CTF4, hits give low values
smiles,measurement,setting,value
Cc1onc(-c2c(F)cccc2Cl)c1C(=O)c1ccc(F)cc1,normalized growth,[1],0.939
same,normalized growth,[2],0.98
same,normalized growth,[3],0.991
same,normalized growth,[4],0.963
same,normalized growth,[5],0.979
same,normalized growth,[6],0.973
same,normalized growth,"S. cerevisiae deletion strains, locus YGR229C, strain SMI1, hits give low values",0.969
same,normalized growth,[7],0.696
same,normalized growth,[8],0.959
same,normalized growth,"S. cerevisiae deletion strains, locus YJL187C, strain SWE1, hits give low values",0.975
same,normalized growth,[9],0.956
same,normalized growth,[10],0.937
same,normalized growth,"S. cerevisiae deletion strains, locus YKL190W, strain CNB1, hits give low values",0.974
same,normalized growth,[11],0.807
same,normalized growth,[12],0.987
same,normalized growth,[13],0.8
same,normalized growth,[14],0.787 (active)
same,normalized growth,[15],0.972
same,normalized growth,[16],0.996
same,normalized growth,[17],0.978
same,normalized growth,"S. cerevisiae deletion strains, locus YMR307W, strain GAS1, hits give low values",0.708
same,normalized growth,[18],0.973
same,normalized growth,[19],0.93
same,normalized growth,[20],0.97
same,normalized growth,[21],0.949
same,normalized growth,[22],0.929
same,normalized growth,[23],0.964
same,normalized growth,[24],0.817
same,normalized growth,"S. cerevisiae strains, strain wild type, hits give low values",0.959
CCN(CC)CCNC(=O)c1c(-c2c(Cl)cccc2Cl)noc1C,normalized growth,[1],0.996
same,normalized growth,[2],1.01
same,normalized growth,"S. cerevisiae deletion strains, locus YCL061C, strain MRC1, hits give low values",1.02
same,normalized growth,[3],1
same,normalized growth,[4],0.903
same,normalized growth,[5],1.04
same,normalized growth,[6],1.01
same,normalized growth,[7],1.07
same,normalized growth,[8],0.998
same,normalized growth,[9],1.03
same,normalized growth,[10],0.982
same,normalized growth,[11],1.16
same,normalized growth,[12],0.99
same,normalized growth,[13],1.05
same,normalized growth,[14],1.15
same,normalized growth,[15],1.02
same,normalized growth,[16],1.01
same,normalized growth,[17],0.992
same,normalized growth,[18],0.99
same,normalized growth,[19],1.05
same,normalized growth,[20],1
same,normalized growth,[21],1.02
same,normalized growth,"S. cerevisiae deletion strains, locus YOL006C, strain TOP1, hits give low values",1.03
same,normalized growth,[22],0.99
same,normalized growth,[23],1.01
same,normalized growth,[24],0.973
